This note sets out measurements from PubChem BioAssay (EPA / NIEHS).

The source made the active and inactive calls. Rule for the calls: active = hit-call score of the fitted dose curve at least 0.9, where 1 is the maximum; inactive = score below 0.9.

Common to all, as to conditions: mRNA level, 48 h; actives raise or lower the signal
Read-out in assay [1]: matrix metalloproteinase-3 (MMP3), MMP3 (gene 4314)
Briefly: LTEA_HepaRG_MMP3: Life Technologies and Expression Analysis (LTEA) Assay for matrix metalloproteinase-3 (MMP3) using HepaRG (AID 2283519). The procedure, abridged:
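Fluidigm-based TaqMan qRT-PCR, normalized to ACTB, GAPDH and POLR2A and fitted bidirectionally versus 0.5% DMSO, measured transcript levels. Treatment: duplicate 48 h exposures of HepaRG cells, ~100,000/well, to eight half-log concentrations topping at 100 uM.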

Read-out in assay [2]: Paternally Expressed 10 (PEG10), PEG10 (gene 23089)
Nature of the assay: LTEA_HepaRG_PEG10: Life Technologies and Expression Analysis (LTEA) Assay for Paternally Expressed 10 (PEG10) using HepaRG (AID 2283520).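 For AC50: PEG10 transcript by qRT-PCR normalised to ACTB GAPDH and POLR2A.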 In outline:
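PEG10 transcript measured by Fluidigm qRT-PCR, normalized to three housekeeping genes, in HepaRG cells treated 48 h (highest 100 uM, half-log steps, 0.5% DMSO vehicle). Cells plated 48 h before switching to serum-free induction medium.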

Read-out in assay [3]: Nuclear factor NF-kappa-B p105 subunit (Homo sapiens) (UniProt P19838)
Briefly: LTEA_HepaRG_NFKB1: Life Technologies and Expression Analysis (LTEA) Assay for Nuclear Factor Kappa B Subunit 1 (NFKB1) using HepaRG (AID 2283521). The procedure, abridged: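 Differentiated human HepaRG cells were exposed for 48 h in serum-free induction medium to eight concentrations (top 100 uM, half-log steps, 0.5% DMSO), in duplicate. NFKB1 mRNA was measured by TaqMan qRT-PCR, normalized to ACTB/GAPDH/POLR2A, and fitted bidirectionally against DMSO.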

Read-out in assay [4]: Protein phosphatase 2A (PPP2R4), PTPA (gene 5524)
Briefly: LTEA_HepaRG_PPP2R4: Life Technologies and Expression Analysis (LTEA) Assay for Protein phosphatase 2A (PPP2R4) using HepaRG (AID 2283522). In outline: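 Expression was quantified by Fluidigm qRT-PCR normalised to three housekeeping genes after 48 h treatment. Human HepaRG cells received an 8-point series from 100 µM downward by half-logs, in duplicate with 0.5% DMSO vehicle and 1 mM phenobarbital as induction control.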

Read-out in assay [5]: Phosphatase and tensin (PTEN), PTEN (gene 5728)
Briefly: LTEA_HepaRG_PTEN: Life Technologies and Expression Analysis (LTEA) Assay for Phosphatase and tensin (PTEN) using HepaRG (AID 2283523). The procedure, abridged: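 Read-out: TaqMan qRT-PCR of PTEN transcript, normalized to three housekeeping genes, fitted in both directions against 0.5% DMSO. Differentiated human HepaRG cultures received chemicals for 48 h, eight-point half-log series topping at 100 uM.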

Read-out in assay [6]: solute carrier (SLC22A1), SLC22A1 (gene 6580)
Nature of the assay: LTEA_HepaRG_SLC22A1: Life Technologies and Expression Analysis (LTEA) Assay for solute carrier (SLC22A1) using HepaRG (AID 2283524). In outline: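 Transcript level of SLC22A1 quantified by qRT-PCR (normalized to three housekeeping genes) after 48 h chemical exposure of HepaRG cells, eight concentrations up to 100 µM, half-log steps, 0.5% DMSO vehicle. Gain or loss relative to DMSO fitted bidirectionally.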

Read-out in assay [7]: Pyruvate Dehydrogenase Kinase 4 (PDK4), PDK4 (gene 5166)
Briefly: LTEA_HepaRG_PDK4: Life Technologies and Expression Analysis (LTEA) Assay for Pyruvate Dehydrogenase Kinase 4 (PDK4) using HepaRG (AID 2283525). The procedure, abridged:
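Readout is qRT-PCR of PDK4 transcript, normalized to three housekeeping genes, with bidirectional fitting against 0.5% DMSO vehicle. Differentiated HepaRG cells were treated 48 h in serum-free induction medium, duplicate wells, eight-point half-log series topping at 100 uM.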

Read-out in assay [8]: NAD(P)H dehydrogenase [quinone] 1 (NQO1), NQO1 (gene 1728)
Nature of the assay: LTEA_HepaRG_NQO1: Life Technologies and Expression Analysis (LTEA) Assay for NAD(P)H dehydrogenase [quinone] 1 (NQO1) using HepaRG (AID 2283526). The procedure, abridged:
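NQO1 transcript induction or loss measured by TaqMan qRT-PCR, referenced to three housekeeping genes and fitted bidirectionally against 0.5% DMSO. HepaRG cultures exposed 48 h, duplicate, eight-point half-log series, top 100 uM.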

Read-out in assay [9]: Nuclear factor erythroid 2-related factor 2 (Homo sapiens) (UniProt Q16236)
Briefly: LTEA_HepaRG_NFE2L2: Life Technologies and Expression Analysis (LTEA) Assay for Nuclear factor erythroid 2-related factor 2 (NFE2L2) Transcription Factor using HepaRG (AID 2283527).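 For outcome: TaqMan qRT-PCR transcript level normalised to ACTB GAPDH and POLR2A housekeeping genes.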 In outline: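 NFE2L2 transcript level was read by qRT-PCR (housekeeping ACTB/GAPDH/POLR2A normalisation) after 48 h chemical treatment of HepaRG in serum-free induction medium. Duplicate 8-point half-log curves, top 100 uM, 0.5% DMSO vehicle; up- or down-regulation fitted against vehicle.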

Read-out in assay [10]: succinate dehydrogenase complex iron sulfur subunit B (SDHB), SDHB (gene 6390)
Briefly: LTEA_HepaRG_SDHB: Life Technologies and Expression Analysis (LTEA) Assay for succinate dehydrogenase complex iron sulfur subunit B (SDHB) using HepaRG (AID 2283528). In outline:
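HepaRG, 48 h exposure, 8-pt half-log series from 100 uM in 0.5% DMSO, duplicates. Readout: SDHB mRNA by Fluidigm qRT-PCR vs housekeeping genes; bidirectional fit relative to DMSO.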

Read-out in assay [11]: solute carrier (SLCO1B1), SLCO1B1 (gene 10599)
Nature of the assay: LTEA_HepaRG_SLCO1B1: Life Technologies and Expression Analysis (LTEA) Assay for solute carrier (SLCO1B1) using HepaRG (AID 2283530). The procedure, abridged:
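Human HepaRG cultures treated for 48 h with an eight-concentration half-log series topping at 100 uM; SLCO1B1 measured by qRT-PCR and fitted bidirectionally relative to DMSO.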

Read-out in assay [12]: sulfotransferase 2A1 (SULT2A1), SULT2A1 (gene 6822)
Nature of the assay: LTEA_HepaRG_SULT2A1: Life Technologies and Expression Analysis (LTEA) Assay for sulfotransferase 2A1 (SULT2A1) using HepaRG (AID 2283531). In outline:
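Gene-expression endpoint in a human liver cell line: SULT2A1 mRNA change after 48 h chemical treatment, curves fitted in both directions relative to 0.5% DMSO vehicle. Concentrations spanned eight half-log steps from 100 uM.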

Read-out in assay [13]: Transforming Growth Factor (TGFA), TGFA (gene 7039)
Nature of the assay: LTEA_HepaRG_TGFA: Life Technologies and Expression Analysis (LTEA) Assay for Transforming Growth Factor (TGFA) using HepaRG (AID 2283532). The procedure, abridged: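 TGFA transcript quantified by qRT-PCR (Fluidigm arrays) against three housekeeping genes, after 48 hours chemical treatment of HepaRG cells. Top concentration 100 uM with half-log dilutions, 8 points, duplicates, 0.5% DMSO.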

Read-out in assay [14]: Transforming Growth Factor (TGFB1), TGFB1 (gene 7040)
Nature of the assay: LTEA_HepaRG_TGFB1: Life Technologies and Expression Analysis (LTEA) Assay for Transforming Growth Factor (TGFB1) Transporter using HepaRG (AID 2283533). In outline: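 Eight-point concentration-response (max 100 uM, half-log) in HepaRG under serum-free induction conditions, 48 h. TGFB1 mRNA by qRT-PCR, housekeeping-normalized.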

Read-out in another assay: TIMP1, TIMP1 (gene 7076)
Nature of the assay: LTEA_HepaRG_TIMP1: Life Technologies and Expression Analysis (LTEA) Assay for TIMP1 using HepaRG (AID 2283534). In outline: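 TIMP1 induction or repression in HepaRG cells after 48 h chemical exposure (eight concentrations, highest 100 uM), assessed by normalized qRT-PCR with bidirectional fitting to DMSO controls.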

Read-out in assay [15]: Tumor necrosis factor receptor 1 (TNFRSF1A), TNFRSF1A (gene 7132)
Nature of the assay: LTEA_HepaRG_TNFRSF1A: Life Technologies and Expression Analysis (LTEA) Assay for Tumor necrosis factor receptor 1 (TNFRSF1A) using HepaRG (AID 2283535). The procedure, abridged:
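Assay uses 48 h chemical treatment of differentiated HepaRG monolayers, tested in duplicate at eight concentrations from 100 uM downward in 0.5% DMSO. mRNA is normalized to ACTB, GAPDH and POLR2A, with induction or suppression fitted relative to vehicle.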

Read-out in assay [16]: Cellular tumor antigen p53 (Homo sapiens) (UniProt P04637)
Nature of the assay: LTEA_HepaRG_TP53: Life Technologies and Expression Analysis (LTEA) Assay for Tumor Protein P53 (TP53) using HepaRG (AID 2283537). The procedure, abridged:
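HepaRG, 48 h exposure, top 100 uM, half-log 8-point, 0.5% DMSO vehicle, duplicates. Read: TP53 mRNA by TaqMan qRT-PCR, normalised to ACTB/GAPDH/POLR2A; bidirectional fit vs DMSO.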

Read-out in assay [17]: Signal transducer and activator of transcription 3 (Homo sapiens) (UniProt P40763)
Nature of the assay: LTEA_HepaRG_STAT3: Life Technologies and Expression Analysis (LTEA) Assay for Signal transducer and activator of transcription (STAT3) using HepaRG (AID 2283529). In outline: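 STAT3 transcript quantified by qRT-PCR against three housekeeping genes (ACTB, GAPDH, POLR2A), fitted both directions relative to DMSO. HepaRG cultures exposed 48 h to eight half-log concentrations, top 100 uM, 0.5% DMSO, serum-free induction medium.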

Read-out in assay [18]: Thyroid Hormone Responsive (THRSP), THRSP (gene 7069)
Briefly: LTEA_HepaRG_THRSP: Life Technologies and Expression Analysis (LTEA) Assay for Thyroid Hormone Responsive (THRSP) using HepaRG (AID 2283536). In outline:
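THRSP transcript quantified by Fluidigm qRT-PCR against three housekeeping genes after 48 h chemical exposure of HepaRG cells in serum-free induction medium; eight-point half-log series, top 100 uM, 0.5% DMSO vehicle, duplicate wells.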

Read-out in assay [19]: UDP glucuronosyltransferase (UGT1A1), UGT1A1 (gene 54658)
Briefly: LTEA_HepaRG_UGT1A1: Life Technologies and Expression Analysis (LTEA) Assay for UDP glucuronosyltransferase (UGT1A1) using HepaRG (AID 2283538). In outline:
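UGT1A1 transcript level, measured by qRT-PCR with three housekeeping genes for normalization, after 48 h treatment of human HepaRG cells (0.5% DMSO, duplicates, up to 100 uM, half-log steps, 8 points). Curves fit both directions against DMSO baseline.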

Chain of Nuclear factor erythroid 2-related factor 2 (Homo sapiens) (Q16236 whole entry, looked up): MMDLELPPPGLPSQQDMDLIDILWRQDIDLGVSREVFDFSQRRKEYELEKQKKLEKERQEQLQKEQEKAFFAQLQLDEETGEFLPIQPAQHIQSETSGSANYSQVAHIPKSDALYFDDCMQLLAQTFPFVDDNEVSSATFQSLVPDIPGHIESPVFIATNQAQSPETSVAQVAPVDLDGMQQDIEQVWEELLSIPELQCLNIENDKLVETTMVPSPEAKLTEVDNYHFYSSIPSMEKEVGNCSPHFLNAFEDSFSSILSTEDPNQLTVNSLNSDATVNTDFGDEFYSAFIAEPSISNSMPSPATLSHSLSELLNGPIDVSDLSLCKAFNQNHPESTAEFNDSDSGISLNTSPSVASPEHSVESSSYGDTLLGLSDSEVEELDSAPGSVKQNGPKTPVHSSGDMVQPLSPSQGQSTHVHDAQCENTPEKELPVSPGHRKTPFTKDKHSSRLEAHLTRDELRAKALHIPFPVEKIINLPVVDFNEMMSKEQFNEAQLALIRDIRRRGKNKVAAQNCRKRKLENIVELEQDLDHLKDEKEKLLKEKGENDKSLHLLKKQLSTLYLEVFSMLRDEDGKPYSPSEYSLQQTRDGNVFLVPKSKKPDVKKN
Chain of Nuclear factor NF-kappa-B p105 subunit (Homo sapiens) (P19838 whole entry, looked up): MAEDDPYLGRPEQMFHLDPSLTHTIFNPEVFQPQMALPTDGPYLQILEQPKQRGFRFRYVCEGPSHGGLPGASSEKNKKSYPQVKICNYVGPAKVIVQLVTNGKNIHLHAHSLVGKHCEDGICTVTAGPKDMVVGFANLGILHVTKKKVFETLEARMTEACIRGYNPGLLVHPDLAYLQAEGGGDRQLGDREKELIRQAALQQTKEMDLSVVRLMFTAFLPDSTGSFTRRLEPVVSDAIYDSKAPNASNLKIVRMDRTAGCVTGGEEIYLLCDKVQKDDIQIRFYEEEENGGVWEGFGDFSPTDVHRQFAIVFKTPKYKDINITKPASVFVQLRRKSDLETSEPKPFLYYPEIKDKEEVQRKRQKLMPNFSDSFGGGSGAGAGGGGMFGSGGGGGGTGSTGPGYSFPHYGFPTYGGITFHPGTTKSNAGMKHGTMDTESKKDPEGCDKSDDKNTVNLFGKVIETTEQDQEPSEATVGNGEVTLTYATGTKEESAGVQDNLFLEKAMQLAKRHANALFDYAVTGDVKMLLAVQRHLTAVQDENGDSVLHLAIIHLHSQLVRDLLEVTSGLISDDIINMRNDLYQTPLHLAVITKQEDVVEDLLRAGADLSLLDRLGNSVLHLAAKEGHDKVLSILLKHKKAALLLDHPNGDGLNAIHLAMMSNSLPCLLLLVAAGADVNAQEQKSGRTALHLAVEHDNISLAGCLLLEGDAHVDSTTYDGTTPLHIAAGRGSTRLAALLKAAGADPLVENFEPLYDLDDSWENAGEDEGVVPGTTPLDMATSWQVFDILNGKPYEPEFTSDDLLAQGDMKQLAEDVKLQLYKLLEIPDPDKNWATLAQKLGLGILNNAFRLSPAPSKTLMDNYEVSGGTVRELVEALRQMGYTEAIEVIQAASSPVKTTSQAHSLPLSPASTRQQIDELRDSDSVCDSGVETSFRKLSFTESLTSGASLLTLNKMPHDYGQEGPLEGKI
Chain of Cellular tumor antigen p53 (Homo sapiens) (P04637 whole entry, looked up): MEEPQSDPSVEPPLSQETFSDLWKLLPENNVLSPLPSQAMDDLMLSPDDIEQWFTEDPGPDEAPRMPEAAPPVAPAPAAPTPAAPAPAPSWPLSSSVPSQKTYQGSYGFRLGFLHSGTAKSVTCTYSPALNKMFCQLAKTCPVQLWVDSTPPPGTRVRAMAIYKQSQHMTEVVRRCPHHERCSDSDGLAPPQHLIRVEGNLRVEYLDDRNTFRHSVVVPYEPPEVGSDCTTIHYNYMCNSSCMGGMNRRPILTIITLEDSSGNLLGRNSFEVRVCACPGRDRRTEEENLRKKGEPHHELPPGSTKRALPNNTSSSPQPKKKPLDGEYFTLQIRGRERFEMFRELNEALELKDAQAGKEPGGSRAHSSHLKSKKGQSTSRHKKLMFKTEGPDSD
Chain of Signal transducer and activator of transcription 3 (Homo sapiens) (P40763 whole entry, looked up): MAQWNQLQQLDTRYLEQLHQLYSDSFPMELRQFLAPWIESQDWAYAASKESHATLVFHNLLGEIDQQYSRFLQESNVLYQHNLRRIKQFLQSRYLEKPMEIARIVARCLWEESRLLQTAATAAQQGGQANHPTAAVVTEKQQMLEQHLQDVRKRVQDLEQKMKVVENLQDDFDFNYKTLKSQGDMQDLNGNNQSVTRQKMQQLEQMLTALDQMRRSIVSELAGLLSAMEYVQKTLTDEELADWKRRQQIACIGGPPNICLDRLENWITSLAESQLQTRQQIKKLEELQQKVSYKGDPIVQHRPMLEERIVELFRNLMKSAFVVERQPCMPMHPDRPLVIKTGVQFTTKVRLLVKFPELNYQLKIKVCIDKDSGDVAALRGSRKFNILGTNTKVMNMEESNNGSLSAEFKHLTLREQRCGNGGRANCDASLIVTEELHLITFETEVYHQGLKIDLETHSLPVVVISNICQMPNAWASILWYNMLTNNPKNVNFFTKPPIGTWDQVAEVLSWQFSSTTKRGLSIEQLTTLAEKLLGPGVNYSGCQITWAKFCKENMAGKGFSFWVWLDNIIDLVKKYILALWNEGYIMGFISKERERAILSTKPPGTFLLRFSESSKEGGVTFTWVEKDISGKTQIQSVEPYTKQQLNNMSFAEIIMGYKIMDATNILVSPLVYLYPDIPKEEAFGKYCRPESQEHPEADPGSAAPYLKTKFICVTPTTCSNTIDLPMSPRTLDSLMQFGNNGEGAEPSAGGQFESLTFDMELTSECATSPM

As a reminder, the AC50 is the concentration at which the activity in the assay is half-maximal. Take `Nc1ccccc1N`: the half-maximal activity concentration (AC50) in assay [1] is 81.8 µM (active); in assay [2] it was 64.8 µM (active); in assay [4], 77.5 µM (active); in [5] it was 67.4 µM (active); in assay [6], 62.4 µM (active); in [7] it was 81.8 µM (active). The concentration at half-maximal activity (AC50) is 85.1 µM (active) in assay [10]; 69.5 µM (active) in assay [11]; 85.9 µM (active) in [12]; 50 µM (active) in assay [13]; 29.6 µM (active) in assay [14]; 50 µM (active) in assay [15]. The concentration at half-maximal activity (AC50) in assay [16] is 50 µM (active). The outcome in [3] was “inactive”; in assay [8], “inactive”; in [9] it was “inactive”; in the assay with TIMP1, TIMP1 (gene 7076), “inactive”.

Regarding `Oc1ccc2c(c1)OC[C@@H](N1CCC(O)(c3ccc(F)cc3)CC1)[C@H]2O`, the call in [1], in [2], in assay [3], in assay [5], in assay [6] and in assay [7] was inactive. In addition, the result in [8], in [9], in [17], in assay [11], in [12] and in [13] was inactive. Besides, the outcome was “inactive” in [14]; “inactive” with TIMP1, TIMP1 (gene 7076); “inactive” in assay [15]; “inactive” in assay [18]; “inactive” in assay [16].

Regarding `CC1(C)CC(N=C=O)CC(C)(CN=C=O)C1` (stereo unspecified), the molecule was classed as inactive in assay [1], in assay [2], in assay [3], in [5], in assay [6] and in [7]. Further, the outcome in [8], in assay [9], in [10], in assay [11], in assay [12] and in assay [13] was inactive. Besides, the outcome in assay [14] was “inactive”; with TIMP1, TIMP1 (gene 7076), “inactive”; in assay [15], “inactive”; in assay [16], “inactive”; in [19], “inactive”.

Regarding `Cc1oc(-c2ccccc2)nc1CCOc1cccc2c1ccn2CCC(=O)O`, the outcome in assay [2] is “inactive”; in [3] it was “inactive”; in assay [4], “inactive”; in assay [5], “inactive”; in [8], “inactive”; with TIMP1, TIMP1 (gene 7076), “inactive”. Moreover, the molecule was classed as inactive in assay [15]. Further, the concentration at half-maximal activity (AC50) was 79.6 µM (active) in assay [6]; 74.8 µM (active) in assay [9]; 82.4 µM (active) in assay [11]; 90.5 µM (active) in [12]; 50 µM (active) in [13]; 16.9 µM (active) in assay [14]. In addition, the concentration at half-maximal activity (AC50) in assay [16] was 80.1 µM (active); in assay [19] it was 90.9 µM (active).
